Measured values reported in PubChem BioAssay (NCATS).
Records with an inconclusive call do not appear. Calls of active or inactive are those of the source. Unless noted, calls follow the shape of the full dose curve.

Key:
[1] = molecular target: Glucocorticoid receptor (Homo sapiens) (UniProt P04150); test: qHTS assay for small molecule agonists of glucocorticoid receptor signaling (AID 588532; active = well fitted curve in the direction sought with a large enough effect in the signal ratio, with a control signal flat; the % refers to the signal ratio;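 also: 100% = dexamethasone at 0.1 µM and 0% = DMSO only wells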); conditions: HeLa MMTV-bla, beta-lactamase ratio, agonist, 18 h; activation: stronger effect = higher value, percent of dexamethasone control, DMSO zero
Method in brief: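 Stimulation of a glucocorticoid response element-driven beta-lactamase gene was measured in HeLa cells. Responses were scaled between DMSO basal and 0.1 uM dexamethasone, then fitted for half-maximal stimulation.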

[2] = molecular target: Peroxisome proliferator-activated receptor delta (Homo sapiens) (UniProt Q03181); test: qHTS assay for small molecule agonists of peroxisome proliferator-activated receptor delta signaling (AID 588534);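 also: 0% = DMSO basal wells and 100% = positive control agonist at 10 µM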
Method in brief: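 EC50 and efficacy values derive from Hill fits of a concentration series in a beta-lactamase reporter cell assay. Exposure is 18 hrs at 37 C, with CCF4 fluorescence as the readout.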

[3] = molecular target: Peroxisome proliferator-activated receptor gamma (Homo sapiens) (UniProt P37231); test: qHTS assay for small molecule antagonists of peroxisome proliferator-activated receptor gamma signaling (AID 588537; active = well fitted inhibition curve with a large enough effect in the signal ratio, with a control signal flat, not every such curve was filed as active; the % refers to the signal ratio; also: potency is read from the fitted curve at half-maximal effect)
Method in brief: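 HEK293 cells, PPAR-gamma-UAS-bla, 3000/well. Pre-incubation 6-6.5 h, 37 C. Compound titration with rosiglitazone 50 nM final, 16 h. CCF4 dye, 2 h RT, dual-emission fluorescence.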

[4] = molecular target: Vitamin D3 receptor (Homo sapiens) (UniProt P11473); test: qHTS assay for small molecule agonists of vitamin D receptor signaling (AID 588543);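 also: 0% = DMSO basal and 100% = reference agonist control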
Method in brief: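 VDR-UAS-bla HEK293T cells, 2000/well, 2% charcoal-stripped FBS; compound titration 16 h at 37 C; CCF4 beta-lactamase ratio read. Normalized to 50 nM 1-alpha,25-dihydroxyvitamin D3 (100%) and DMSO; Hill fit gives EC50, efficacy.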

[5] = qHTS assay for small molecule agonists of retinoid X receptor alpha signaling (AID 588544); conditions: HEK293T RXRa-UAS-bla, beta-lactamase reporter, 18 h; 530 nm emission; also: potency is read from the fitted curve at half-maximal effect;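 as to activation: 0% = DMSO basal wells and 100% = reference agonist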
[6] = molecular target: Retinoic acid receptor RXR-alpha (Homo sapiens) (UniProt P19793); test: as above
[7] = molecular target: Thyroid hormone receptor beta (Homo sapiens) (UniProt P10828); test: qHTS assay for small molecule agonists of thyroid hormone receptor beta signaling (AID 588545);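 also: 0% = DMSO only and 100% = 10 nM T3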
Method in brief: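 TR-UAS-bla-GripTite HEK 293 cells in medium with 2% charcoal/dextran FBS, 0.1 mM NEAA and 1 mM sodium pyruvate were treated with titrated compounds for 18 hrs at 37 C. Beta-lactamase reporter was read with CCF4 dye (ex 405, em 460/530 nm); EC50 from Hill fits.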

[8] = qHTS assay for small molecule activators of the nuclear factor-kappa B (NF-kB) signaling pathway (AID 651749; active = well fitted activation curve with a large enough effect in the signal ratio; the % refers to the signal ratio; also: series mostly up to about 77 µM; % of control where 0% means no effect); conditions: NF-kB-bla ME-180 cells, beta-lactamase FRET ratio, 16 h; activation: stronger effect = higher value
Method in brief: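 Beta-lactamase reporter expression, controlled by NF-kB response elements in ME-180 cells, was quantified fluorometrically via FRET disruption; cells at 2,000/well had been incubated with 23 nL test compound for 16 hr.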

[9] = molecular target: Peroxisome proliferator-activated receptor alpha (Homo sapiens) (UniProt Q07869); test: qHTS assay for small molecule agonists of the peroxisome proliferator-activated receptor alpha (PPARalpha) signaling pathway (AID 651778; active = well fitted curve in the direction sought with a large enough effect; an effect the other way counts as inactive or inconclusive; also: % of control where 0% means no effect); conditions: PathHunter PPARalpha complementation, chemiluminescence, 6 h; max response: stronger effect = higher value
Method in brief: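 Cells plated at 2,000/well and held overnight at 37 C, 5% CO2, then compound added by pin tool for 6 hr; after PathHunter detection reagent and 60 min at room temperature, chemiluminescence from enzyme complementation was read.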

[10] = qHTS assay for small molecule agonists of the antioxidant response element (ARE) signaling pathway measured by Nrf2-dependant transcriptional activity (AID 720636; active = well fitted curve in the direction sought with a large enough effect in the repeat runs; an effect the other way counts as inactive or inconclusive; also: % of control where 0% means no effect)
Method in brief: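 HepG2 ARE-luc reporter line, 1% dialyzed FBS; 6 hr attachment at 37 C, compound pinned in, 16 hr at 37 C/5% CO2; ONE-Glo, 30 min RT, luminescence read.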

[11] = qHTS assay for small molecule agonists of the antioxidant response element (ARE) signaling pathway measured by Nrf2-dependant transcriptional activity - cell viability counter screen (AID 720653; active = well fitted curve in the direction sought with a large enough effect in the repeat runs; an effect the other way counts as inactive or inconclusive; also: % is scaled to controls: 0 for no effect and ±100 for the full control effect); conditions: ARE-bla HepG2 viability, CellTiter-Glo ATP luminescence, 16 h; max response: stronger effect = lower value
Method in brief: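 ARE-bla HepG2 cells (2,000/well) rested 5 hrs at 37C/5% CO2, then exposed to compounds in DMSO for 16 hrs. Viability was read in the same wells as intracellular ATP by luminescence, 30 min at room temperature after reagent addition.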

[12] = qHTS assay for cell viability of HEK293 cells (AID 743288; active = well fitted curve in the direction sought with a large enough effect; an effect the other way counts as inactive or inconclusive; also: % is scaled to controls: 0 for no effect and ±100 for the full control effect; nearly all actives have a fitted effect of over 50% in size); conditions: ATP luminescence (CellTiter-Glo), 18 h; max response: stronger effect = lower value
Method in brief: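 Steps: plate 2,000 parental HEK293 cells per well; incubate ≥5 h, 37 C; add compounds in DMSO; incubate 18 h, 37 C; add CellTiter-Glo; wait 30 min at room temperature; read luminescence.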

[13] = qHTS assay for cell viability of the p53RE-bla HCT-116 cell line (AID 743292; active = well fitted curve in the direction sought with a large enough effect; an effect the other way counts as inactive or inconclusive; also: % is scaled to controls: 0 for no effect and ±100 for the full control effect; nearly all actives have a fitted effect of over 55% in size)
Method in brief: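 Luminescent ATP quantitation (CellTiter-Glo) served as the viability read-out; reagent was added after 16 h compound exposure at 37 C and read after 30 min at room temperature. Cells: p53RE-bla HCT-116, 4,000 per well.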

[14] = qHTS assay for environmental chemicals that activate the Aryl hydrocarbon Receptor (AhR) signaling pathway (AID 651777; active = well fitted curve in the direction sought with a large enough effect; an effect the other way counts as inactive or inconclusive; also: % of control where 0% means no effect; nearly all actives have a fitted effect of over 15% in size); conditions: 1A2-DRE human hepatoma cells, luciferase, 24 h; activation: stronger effect = higher value
Method in brief: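 Luminescence read-out: One-Glo added for 30 min at RT after 24 hr compound treatment (37 C, 5% CO2) of human hepatoma cells expressing a DRE/CYP1A2 promoter–luciferase reporter; increased signal indicates AhR activation.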

[15] = molecular target: Glucocorticoid receptor (Homo sapiens) (UniProt P04150); test: qHTS assay for small molecule antagonists of glucocorticoid receptor signaling (AID 588533; active = well fitted inhibition curve with a large enough effect in the signal ratio, with a control signal flat, not every such curve was filed as active; the % refers to the signal ratio;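 also: cells stimulated with 2 nM dexamethasone as agonist; % is scaled to controls: 0 for no effect and ±100 for the full control effect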)
Method in brief: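 Antagonist-mode qHTS: compound titrations added to GRE-bla HeLa cells, then dexamethasone 2 nM final; 18 h, 37 C. CCF4 FRET fluorescence normalized to dexamethasone and DMSO; IC50 from Hill fit.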

[16] = molecular target: Peroxisome proliferator-activated receptor gamma (Homo sapiens) (UniProt P37231); test: qHTS assay for small molecule agonists of peroxisome proliferator-activated receptor gamma signaling (AID 588536; active = well fitted curve in the direction sought with a large enough effect in the signal ratio, with a control signal flat, not every such curve was filed as active; the % refers to the signal ratio;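 also: 0% = DMSO basal wells and 100% = rosiglitazone at 2 µM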)
Method in brief: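 Compound treatment: 16 h, 37 C, HEK293 GeneBLAzer cells. Detection: CCF4, 2 h RT. Values: Hill-fit EC50, efficacy as % of 2 uM rosiglitazone.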

[17] = molecular target: Vitamin D3 receptor (Homo sapiens) (UniProt P11473); test: qHTS assay for small molecule antagonists of vitamin D receptor signaling (AID 588541);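 also: receptor activated by calcitriol during compound treatment; series mostly up to about 77 µM; % is scaled to controls: 0 for no effect and ±100 for the full control effect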
Method in brief: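 VDR-UAS-bla HEK293T cells (2000/well, 2% charcoal-stripped FBS) were treated with titrated compounds plus 1-alpha,25-dihydroxyvitamin D3 (50 nM or 3 nM final) for 16 h at 37 C. CCF4 beta-lactamase fluorescence was read; Hill fits gave IC50.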

[18] = qHTS assay for small molecule antagonists of retinoid X receptor alpha signaling (AID 588546; active = well fitted inhibition curve with a large enough effect in the signal ratio, with a control signal flat, not every such curve was filed as active; the % refers to the signal ratio;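 also: cells stimulated with 9-cis-retinoic acid as agonist; % is scaled to controls: 0 for no effect and ±100 for the full control effect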); conditions: HEK293T RXRa-UAS-bla, beta-lactamase ratio, antagonist mode; measured here: W530 green channel, cytotoxicity proxy
Method in brief: (§1)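 Beta-lactamase reporter inhibition, read as CCF4 fluorescence ratio (ex 405, em 460/530 nm) after 2 h at RT. HEK293T UAS-bla cells, 2500/well, were stimulated with 9-cis-RA at 500 or 100 nM final alongside test compound for 18 h at 37 C.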

[19] = molecular target: Retinoic acid receptor RXR-alpha (Homo sapiens) (UniProt P19793); test: as above; conditions: HEK293T RXRa-UAS-bla, beta-lactamase ratio, antagonist mode
Method in brief: as §1

[20] = qHTS assay for small molecule activators of the p53 signaling pathway (AID 651743; active = well fitted activation curve with a large enough effect in the signal ratio, not every such curve was filed as active; the % refers to the signal ratio; also: series mostly up to about 92 µM; % of control where 0% means no effect); conditions: HCT-116 p53RE-bla, beta-lactamase FRET ratio, 16 h; activation: stronger effect = higher value
Method in brief: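 Here HCT-116 cells with an integrated p53-responsive beta-lactamase gene were incubated with compounds (16 hours, 37 C) after a 5-hour plating period; beta-lactamase activity was detected as fluorescence intensity via B/G FRET substrate.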

[21] = molecular target: Nuclear receptor subfamily 1 group I member 2 (Rattus norvegicus) (UniProt Q9R1A7); test: qHTS assay for small molecule activators of the rat pregnane X receptor (rPXR) signaling pathway (AID 651751; call rule not given here; also: 0% is about no effect); conditions: rPXR reporter cells, luciferase (One-Glo), 24 h
[22] = qHTS assay for small molecule activators of the human pregnane X receptor (PXR) signaling pathway (AID 720659; call rule not given here; also: 0% is about no effect)
[23] = qHTS assay for small molecule antagonists of peroxisome proliferator-activated receptor delta signaling (AID 588535; active = well fitted inhibition curve with a large enough effect in the signal ratio, with a control signal flat, not every such curve was filed as active; the % refers to the signal ratio;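 as to max response: cells co-treated with a PPAR-delta agonist as stimulator during compound exposure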); conditions: HEK293T PPARd-UAS-bla, beta-lactamase FRET ratio, 18 h; 460 nm channel
Method in brief: (§2)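 Compounds tested in titration on PPAR-delta-UAS-bla HEK293T cells grown in charcoal/dextran-stripped serum (2%); beta-lactamase activity read via CCF4 emission at 460 and 530 nm.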

[24] = molecular target: Peroxisome proliferator-activated receptor delta (Homo sapiens) (UniProt Q03181); test: as above
Method in brief: as §2

[25] = molecular target: Thyroid hormone receptor beta (Homo sapiens) (UniProt P10828); test: qHTS assay for small molecule antagonists of thyroid hormone receptor beta signaling (AID 588547; active = well fitted inhibition curve with a large enough effect in the signal ratio, with a control signal flat, not every such curve was filed as active; the % refers to the signal ratio); conditions: TR-UAS-bla HEK293, beta-lactamase ratio, antagonist mode, 18 h
Method in brief: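 TR-UAS-bla GripTite HEK293 cells in 2% charcoal/dextran FBS medium were preincubated 4 h at 37 C, given compound (0.59 nM to 92 uM) plus 0.4 nM T3 (final) for 18 h, then CCF4 for 2 h at RT; Hill fit gave IC50.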

[26] = qHTS assay for small molecule agonists of the antioxidant response element (ARE) signaling pathway (AID 651741; active = well fitted activation curve with a large enough effect in the signal ratio; the % refers to the signal ratio; also: % of control where 0% means no effect)
Method in brief: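 Beta-lactamase reporter expression driven by the antioxidant response element in HepG2 cells was detected by fluorescence with LiveBLAzer B/G FRET substrate (2 h, room temperature) following 16 h compound treatment at 37 C.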

Chain of Nuclear receptor subfamily 1 group I member 2 (Rattus norvegicus) (Q9R1A7 whole entry, looked up): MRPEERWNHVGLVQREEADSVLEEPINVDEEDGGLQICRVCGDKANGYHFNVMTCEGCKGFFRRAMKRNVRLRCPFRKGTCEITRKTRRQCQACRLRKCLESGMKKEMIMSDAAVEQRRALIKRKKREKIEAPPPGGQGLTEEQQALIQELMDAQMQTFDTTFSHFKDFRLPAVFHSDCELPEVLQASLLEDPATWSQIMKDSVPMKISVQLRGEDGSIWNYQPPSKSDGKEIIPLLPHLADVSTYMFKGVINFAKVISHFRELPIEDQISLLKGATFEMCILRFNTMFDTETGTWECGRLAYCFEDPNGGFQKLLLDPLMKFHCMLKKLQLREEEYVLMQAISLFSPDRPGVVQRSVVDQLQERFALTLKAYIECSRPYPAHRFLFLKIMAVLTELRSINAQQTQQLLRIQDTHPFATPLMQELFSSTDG
Chain of Peroxisome proliferator-activated receptor delta (Homo sapiens) (Q03181 whole entry, looked up): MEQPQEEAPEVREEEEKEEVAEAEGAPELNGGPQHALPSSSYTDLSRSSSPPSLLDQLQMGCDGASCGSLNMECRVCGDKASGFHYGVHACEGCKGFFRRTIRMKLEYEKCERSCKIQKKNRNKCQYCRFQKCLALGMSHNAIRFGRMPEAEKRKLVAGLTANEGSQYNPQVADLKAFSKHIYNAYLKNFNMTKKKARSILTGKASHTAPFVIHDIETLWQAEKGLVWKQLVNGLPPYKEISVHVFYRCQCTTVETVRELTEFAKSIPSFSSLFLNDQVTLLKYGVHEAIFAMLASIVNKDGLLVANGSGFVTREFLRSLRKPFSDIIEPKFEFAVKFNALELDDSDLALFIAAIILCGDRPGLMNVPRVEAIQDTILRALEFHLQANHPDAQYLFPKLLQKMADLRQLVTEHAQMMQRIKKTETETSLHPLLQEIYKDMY
Chain of Peroxisome proliferator-activated receptor gamma (Homo sapiens) (P37231 whole entry, looked up): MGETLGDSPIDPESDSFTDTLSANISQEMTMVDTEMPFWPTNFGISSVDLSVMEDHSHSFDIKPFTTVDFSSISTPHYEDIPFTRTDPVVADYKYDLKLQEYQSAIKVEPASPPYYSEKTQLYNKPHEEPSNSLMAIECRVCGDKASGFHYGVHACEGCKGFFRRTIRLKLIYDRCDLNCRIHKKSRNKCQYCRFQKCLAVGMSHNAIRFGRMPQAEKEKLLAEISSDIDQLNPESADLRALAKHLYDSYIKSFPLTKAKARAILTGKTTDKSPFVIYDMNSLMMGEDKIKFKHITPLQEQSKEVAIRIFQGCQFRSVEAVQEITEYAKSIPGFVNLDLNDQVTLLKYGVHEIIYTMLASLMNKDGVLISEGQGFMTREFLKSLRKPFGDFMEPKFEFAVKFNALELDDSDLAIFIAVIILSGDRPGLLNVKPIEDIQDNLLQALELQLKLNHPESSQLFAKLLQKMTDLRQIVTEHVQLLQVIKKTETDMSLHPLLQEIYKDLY
Chain of Retinoic acid receptor RXR-alpha (Homo sapiens) (P19793 whole entry, looked up): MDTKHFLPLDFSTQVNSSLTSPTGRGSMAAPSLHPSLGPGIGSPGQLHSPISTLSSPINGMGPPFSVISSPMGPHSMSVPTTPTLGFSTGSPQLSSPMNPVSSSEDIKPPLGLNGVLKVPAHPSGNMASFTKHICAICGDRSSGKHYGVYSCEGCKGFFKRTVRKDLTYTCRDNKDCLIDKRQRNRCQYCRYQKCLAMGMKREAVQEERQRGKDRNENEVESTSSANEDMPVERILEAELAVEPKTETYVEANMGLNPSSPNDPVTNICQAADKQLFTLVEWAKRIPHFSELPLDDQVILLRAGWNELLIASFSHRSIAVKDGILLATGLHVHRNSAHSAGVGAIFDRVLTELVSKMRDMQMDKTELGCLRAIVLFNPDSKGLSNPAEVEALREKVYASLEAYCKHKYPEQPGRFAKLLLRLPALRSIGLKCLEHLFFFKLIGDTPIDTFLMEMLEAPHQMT
Chain of Thyroid hormone receptor beta (Homo sapiens) (P10828 whole entry, looked up): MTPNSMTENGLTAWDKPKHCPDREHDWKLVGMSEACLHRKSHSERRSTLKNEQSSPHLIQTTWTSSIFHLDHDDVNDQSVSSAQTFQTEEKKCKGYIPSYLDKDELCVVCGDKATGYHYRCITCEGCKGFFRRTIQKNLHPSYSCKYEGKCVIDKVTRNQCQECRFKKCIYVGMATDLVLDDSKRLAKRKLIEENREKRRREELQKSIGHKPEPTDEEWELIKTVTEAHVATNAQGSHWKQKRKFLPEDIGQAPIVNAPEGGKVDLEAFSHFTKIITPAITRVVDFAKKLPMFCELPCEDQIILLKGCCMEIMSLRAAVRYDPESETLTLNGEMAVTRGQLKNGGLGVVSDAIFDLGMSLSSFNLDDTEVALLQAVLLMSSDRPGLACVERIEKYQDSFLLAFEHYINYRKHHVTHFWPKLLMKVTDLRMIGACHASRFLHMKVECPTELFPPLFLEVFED
Chain of Peroxisome proliferator-activated receptor alpha (Homo sapiens) (Q07869 whole entry, looked up): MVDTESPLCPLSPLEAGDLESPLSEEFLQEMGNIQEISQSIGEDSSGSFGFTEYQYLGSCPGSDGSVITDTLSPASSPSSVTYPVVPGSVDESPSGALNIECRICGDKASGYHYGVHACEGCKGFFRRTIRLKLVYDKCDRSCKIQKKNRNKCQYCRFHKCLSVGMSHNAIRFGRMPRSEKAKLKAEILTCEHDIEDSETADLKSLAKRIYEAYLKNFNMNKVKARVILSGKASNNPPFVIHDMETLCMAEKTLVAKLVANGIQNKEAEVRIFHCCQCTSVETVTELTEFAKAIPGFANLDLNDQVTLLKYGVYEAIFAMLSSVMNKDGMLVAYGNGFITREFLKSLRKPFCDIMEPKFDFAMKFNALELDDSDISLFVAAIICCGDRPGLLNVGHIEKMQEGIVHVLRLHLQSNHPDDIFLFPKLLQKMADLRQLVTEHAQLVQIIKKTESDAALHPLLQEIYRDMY
Chain of Glucocorticoid receptor (Homo sapiens) (P04150 whole entry, looked up): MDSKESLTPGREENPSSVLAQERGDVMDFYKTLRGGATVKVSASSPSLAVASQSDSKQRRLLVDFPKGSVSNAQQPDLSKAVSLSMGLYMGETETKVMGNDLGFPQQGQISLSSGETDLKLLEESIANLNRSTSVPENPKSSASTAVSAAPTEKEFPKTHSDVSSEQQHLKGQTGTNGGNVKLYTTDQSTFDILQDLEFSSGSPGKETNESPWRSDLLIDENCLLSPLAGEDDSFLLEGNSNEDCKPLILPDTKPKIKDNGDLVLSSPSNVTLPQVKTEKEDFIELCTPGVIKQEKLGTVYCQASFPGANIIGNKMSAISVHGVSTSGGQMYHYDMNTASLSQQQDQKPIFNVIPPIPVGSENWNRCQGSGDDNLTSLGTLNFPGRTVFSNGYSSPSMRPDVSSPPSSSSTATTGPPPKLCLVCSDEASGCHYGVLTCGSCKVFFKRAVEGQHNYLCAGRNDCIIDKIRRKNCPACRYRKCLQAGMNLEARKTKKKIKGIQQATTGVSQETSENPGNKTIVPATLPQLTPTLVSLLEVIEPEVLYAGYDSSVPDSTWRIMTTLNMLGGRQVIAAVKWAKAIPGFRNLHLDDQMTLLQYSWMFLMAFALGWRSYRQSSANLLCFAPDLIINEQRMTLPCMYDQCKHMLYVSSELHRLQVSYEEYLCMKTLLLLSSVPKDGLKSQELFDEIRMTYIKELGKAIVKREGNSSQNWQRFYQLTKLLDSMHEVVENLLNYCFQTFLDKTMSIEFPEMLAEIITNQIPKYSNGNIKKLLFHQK
Chain of Vitamin D3 receptor (Homo sapiens) (P11473 whole entry, looked up): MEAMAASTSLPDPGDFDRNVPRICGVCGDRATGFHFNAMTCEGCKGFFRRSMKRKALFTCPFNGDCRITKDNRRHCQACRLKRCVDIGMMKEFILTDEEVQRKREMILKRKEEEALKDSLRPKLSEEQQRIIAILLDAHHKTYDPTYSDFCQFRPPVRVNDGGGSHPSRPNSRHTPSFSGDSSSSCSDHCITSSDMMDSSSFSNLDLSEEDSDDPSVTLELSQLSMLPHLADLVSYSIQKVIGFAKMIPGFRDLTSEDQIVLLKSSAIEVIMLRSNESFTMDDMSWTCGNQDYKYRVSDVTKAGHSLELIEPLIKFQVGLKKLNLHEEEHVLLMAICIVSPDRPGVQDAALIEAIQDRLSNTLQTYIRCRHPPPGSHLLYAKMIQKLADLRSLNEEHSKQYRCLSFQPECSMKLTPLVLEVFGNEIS

N#Cc1c[nH]cc1-c1cccc2c1OC(F)(F)O2
active: Potency [3] 31.6 µM | Potency [6] 2.24 µM
-13.3%: max response [5]
inactive: activation [1] -6.3% | outcome [2] | outcome [4] | Potency [7] | activation [8] -3.39% | max response [9] -0.738% | Potency [10] | max response [11] -6.59% | max response [12] -14.2% | Potency [13]

O=C1CCCCCCCCCCC1
inactive: outcome [2]

CC1=C(/C=C/C(C)=C/C=C/C(C)=C/C=O)C(C)(C)CCC1
inactive: outcome [2]

CC1(C)C(C=C(Cl)Cl)[C@H]1C(=O)OCc1cccc(Oc2ccccc2)c1 (stereo partly specified)
-6.06%: max response [5]
inactive: activation [1] 0.728% | outcome [4] | Potency [6] | activation [14] 0.692%

CCOP(=S)(OCC)OC(Cl)C(Cl)(Cl)Cl (stereo unspecified)
inactive: activation [1] 11.6% | Potency [15] | outcome [2] | Potency [16] | Potency [17] | outcome [4] | max response [19] -15% | activation [20] -0.781% | activation [8] 0.0553% | activation [14] 0.044% | max response [9] -1.33% | Potency [10] | max response [11] -3.95% | Potency [13] | max response [21] 0.487% | outcome [22]
-12.5%: max response [18]

O=C/C(Cl)=C(/Cl)C(=O)O
inactive: activation [1] -13.8% | outcome [4] | Potency [7] | activation [8] 1.31% | activation [14] 5.71% | max response [9] -1.15% | max response [11] -4.23% | Potency [13] | max response [21] -11.2% | outcome [22]

CCOc1cc(Oc2ccc(C(F)(F)F)cc2Cl)ccc1[N+](=O)[O-]
inactive: activation [1] -12.9% | Potency [15] | outcome [2] | Potency [7] | max response [19] -3.17% | activation [20] 3.72% | activation [14] 3.8% | Potency [10] | max response [11] -9.09% | max response [12] -7.71%
-9.67%: max response [18]

CNC(=O)O/N=C(\C)SC
-3.33%: max response [18]
inactive: activation [1] -2.31% | Potency [15] | outcome [2] | Potency [24] | Potency [3] | Potency [17] | outcome [4] | Potency [6] | max response [19] 8.15% | activity change % (negative = inhibition) [25] -8.81% | Potency [26] | activation [20] -0.165% | activation [8] -0.423% | activation [14] -1.88% | max response [9] -0.714% | Potency [10] | max response [11] -4.43% | max response [12] -6.55% | Potency [13] | max response [21] -0.197%
-25.7%: max response [5]
24.5%: max response [23]
